Source: PubChem BioAssay AID624354 (Sanford-Burnham Center for Chemical Genomics, 2012)
The whole screen tested about 360,000 compounds, of which about 3,800 (1.1%) were called active. This excerpt belongs to a sample that is enriched for actives. Values without a mark were called inactive.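 Rule for the calls: active = compounds causing at least 50% loss of cell viability in the single-dose screen, relative to plate controls; inactive = the rest.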

Assay: TRAIL-exposed caspase-8 expressing cell killing – NB7+C8 cells, ATPlite luminescence, TRAIL sensitizer project, primary screen (AID 624354)
Conditions: at 10 µM, hits give high values
In the case of `COc1ccc(-n2nnnc2SCC(=O)c2ccc(OC)c(OC)c2)cc1`, the inhibition (viability loss, TRAIL sensitization) is reported as -16.3%.
Compound `Cc1cc([N+](=O)[O-])c(=O)[nH]c1C` has an inhibition (viability loss, TRAIL sensitization) of 16.2%.
Work on `Cc1ccc(S(=O)(=O)NNC(=S)NC(C)(C)C)cc1` yielded an inhibition (viability loss, TRAIL sensitization) of -2.34%.
Compound `CCN(C(=O)COc1cccnc1[N+](=O)[O-])C1CCS(=O)(=O)C1` (configuration not stated) has an inhibition (viability loss, TRAIL sensitization) of -20.2%.
With `COC(=O)CCSc1nccn1Cc1ccccc1` the inhibition (viability loss, TRAIL sensitization) was -2.49%.
Work on `COCCNC(=O)c1ccccc1-c1nc(-c2ccccc2Cl)no1` yielded an inhibition (viability loss, TRAIL sensitization) of 4.78%.
`CC(C)CCC(C)NC(=O)c1ccc2nccnc2c1` (configuration not stated) gave an inhibition (viability loss, TRAIL sensitization) of 13.2%.
In the case of `CCCCC(=O)Nc1cc(C)c2c(=O)oc3ccccc3c2n1`, the inhibition (viability loss, TRAIL sensitization) is reported as 58.6% (active).
`O=C(/C=C/c1ccc([N+](=O)[O-])o1)NNC(=O)c1ccc(F)cc1` gave an inhibition (viability loss, TRAIL sensitization) of 32.1%.
For `CN(C)S(=O)(=O)c1ccc(N2CCCC2=O)c([N+](=O)[O-])c1`, the inhibition (viability loss, TRAIL sensitization) was 4.63%.
For `Cn1c(-c2ccc(C(=O)c3ccccc3)s2)nc2ccccc21`, the inhibition (viability loss, TRAIL sensitization) was 66.6% (active).
Work on `COc1ccc(CCNC(=O)CSc2nc(-c3ccc(OC)c(OC)c3)ccc2C#N)cc1` yielded an inhibition (viability loss, TRAIL sensitization) of 28%.
For `Cc1ccc(N/C=C/C(=O)c2ccccc2)cc1C`, the inhibition (viability loss, TRAIL sensitization) was 78.5% (active).
In the case of `Cc1cc(=O)[nH]c(N/N=C/c2c(C)nn(-c3ccccc3Cl)c2Cl)n1`, the inhibition (viability loss, TRAIL sensitization) is reported as -2.12%.
`NC(=O)COc1ccc(NC(=O)c2ccccc2-c2ccccc2)cc1` showed an inhibition (viability loss, TRAIL sensitization) of -7.08%.
Work on `CN(C(=O)CSc1nnc(-c2ccc3c(c2)OCO3)o1)C1CCS(=O)(=O)C1` (configuration not stated) yielded an inhibition (viability loss, TRAIL sensitization) of -7.74%.
With `CC1(C(=O)NS(=O)(=O)c2ccccc2)CCN1C(=O)Cc1ccc(-c2ccccc2)cc1` (configuration not stated) the inhibition (viability loss, TRAIL sensitization) was 4.55%.
With `Cc1[nH]n(-c2ccccc2)c(=O)c1/C=N/NC(=O)c1ccoc1C` the inhibition (viability loss, TRAIL sensitization) was 53.8% (active).
In the case of `COc1cccc(/C=N\NC(=O)C2=NNC(=O)C2C)c1O` (configuration not stated), the inhibition (viability loss, TRAIL sensitization) is reported as 61.6% (active).
`Cc1ccc(S(=O)(=O)NCc2cn3ccsc3n2)c(C)c1` gave an inhibition (viability loss, TRAIL sensitization) of -5.68%.
`COc1cccc(NC(=O)CN(C)CC(=O)c2c(N)n(Cc3ccccc3)c(=O)n(C)c2=O)c1` gave an inhibition (viability loss, TRAIL sensitization) of -2.67%.
For `O=c1c2c(nc3cc(-c4cccc(Cl)c4)[nH]n13)CCCC2`, the inhibition (viability loss, TRAIL sensitization) was 63.1% (active).
With `CCOC(=O)c1c(NC(=O)c2ccc(S(=O)(=O)N(C)CC3CCCO3)cc2)sc2c1CC(C)(C)NC2(C)C` (configuration not stated) the inhibition (viability loss, TRAIL sensitization) was 26.5%.
`O=C(CNC(=O)c1cc(=O)[nH]c2ccccc12)Nc1ccc(F)c(F)c1` showed an inhibition (viability loss, TRAIL sensitization) of -6.89%.
`CC(C)CCN1CCN(Cc2cn[nH]c2C2CCCCC2)CC1CCO` (configuration not stated) showed an inhibition (viability loss, TRAIL sensitization) of 5.07%.
For `CC1(C)CC(N2CCN(C(c3ccccc3)c3ccccc3)CC2)=CC(=[N+]2CCCCC2)C1`, the inhibition (viability loss, TRAIL sensitization) was 53.6% (active).
Compound `C[C@H](NC(=O)C1CC(=O)N(c2ccc3c(c2)OCCO3)C1)C(=O)N1CCC(C(=O)O)CC1` (some centres not stated) has an inhibition (viability loss, TRAIL sensitization) of -9.83%.
With `Cc1cccc(NS(=O)(=O)c2ccc(C)c(C(=O)NCc3cccnc3)c2)c1` the inhibition (viability loss, TRAIL sensitization) was -5.47%.
Compound `COc1ccc(-n2cnc3cc(NCc4ccco4)ccc32)cc1` has an inhibition (viability loss, TRAIL sensitization) of 16.5%.
`Cc1cn([C@H]2C[C@H](O)[C@@H](CNC(=O)[C@H](N)Cc3cccnc3)O2)c(=O)[nH]c1=O` showed an inhibition (viability loss, TRAIL sensitization) of -0.759%.
`CCOc1ccc(C(C)=O)cc1COC(=O)CNC(=O)c1cccs1` showed an inhibition (viability loss, TRAIL sensitization) of -4.84%.
Compound `CN(C(=O)CN1C(=O)/C(=C/c2ccc(Cl)cc2)SC1=S)C1CCS(=O)(=O)C1` (configuration not stated) has an inhibition (viability loss, TRAIL sensitization) of 10.1%.
With `Cc1c(Nc2nc3ccccc3nc2NS(=O)(=O)c2cccs2)c(=O)n(-c2ccccc2)n1C` the inhibition (viability loss, TRAIL sensitization) was -7.01%.
`CCOC(=O)C(NS(=O)(=O)c1ccc(C)cc1)(C(F)(F)F)P(=O)(OCC(C)C)OCC(C)C` (configuration not stated) showed an inhibition (viability loss, TRAIL sensitization) of 27.5%.
With `CCCCN1Cc2c(nc3cc(-c4ccccc4)[nH]n3c2=O)C1=O` the inhibition (viability loss, TRAIL sensitization) was -2.49%.
With `C(=N\Nc1ccc2ccccc2n1)/c1ccc2c(c1)OCO2` the inhibition (viability loss, TRAIL sensitization) was 62.1% (active).
Work on `CCOc1ccc(/C=C(/NC(=O)c2ccccc2)C(=O)NCCC(=O)O)cc1` yielded an inhibition (viability loss, TRAIL sensitization) of -4.31%.
With `COc1cc(NC(=O)c2[nH]cnc2C(N)=O)cc(C(=O)Nc2cccc(C(F)(F)F)c2)c1` the inhibition (viability loss, TRAIL sensitization) was 86% (active).
In the case of `Cc1ccc(-c2ccc(CN3C(C(C)C)C(=O)N(Cc4cn(CCC5OCCO5)nn4)CCS3(=O)=O)cc2)cc1` (configuration not stated), the inhibition (viability loss, TRAIL sensitization) is reported as -2.12%.
For `CC1CCN(C(=O)C2CCN(S(=O)(=O)N3CCC4(CC3)OCCO4)CC2)CC1`, the inhibition (viability loss, TRAIL sensitization) was -3.06%.
In the case of `N=c1c2c3c(sc2nc2n1CCCCC2)CCCC3`, the inhibition (viability loss, TRAIL sensitization) is reported as 0.553%.
Work on `O=c1c(-c2ccccc2Cl)c[nH]n1-c1ccccc1` yielded an inhibition (viability loss, TRAIL sensitization) of 1.07%.
Compound `CC1CC(C)CN(CC(=O)N2c3ccccc3CCc3ccccc32)C1` (configuration not stated) has an inhibition (viability loss, TRAIL sensitization) of -22.2%.
`Cc1ccccc1OCC(=O)Nc1nc(C)c(C(=O)N(C)C)s1` showed an inhibition (viability loss, TRAIL sensitization) of 3.67%.
For `CCc1ccc(S(=O)(=O)Nc2ccc(C)c(NS(C)(=O)=O)c2)cc1`, the inhibition (viability loss, TRAIL sensitization) was -5.21%.
Work on `CNc1cncc(-c2cccc(C(=O)N3CCOCC3)c2)n1` yielded an inhibition (viability loss, TRAIL sensitization) of -18.4%.
Work on `O=C(CN1CCCC1)Nc1sc2c(c1C(=O)Nc1ccccc1)CCCC2` yielded an inhibition (viability loss, TRAIL sensitization) of 20.1%.
In the case of `Cc1cc(Cl)c2oc(C(=O)N3CCC(O)(c4ccccc4)CC3)c(C)c2c1`, the inhibition (viability loss, TRAIL sensitization) is reported as 12.6%.
For `CC(=O)OCC(C)n1c(=O)c2ccccc2n1C(C)=O` (configuration not stated), the inhibition (viability loss, TRAIL sensitization) was -3.49%.
In the case of `NC(=O)c1c(NC(=O)c2ccccc2)sc2c1CCCC2`, the inhibition (viability loss, TRAIL sensitization) is reported as 53.3% (active).
Work on `Cc1ccc(NC(=O)c2oc3ccccc3c2C)c([N+](=O)[O-])c1` yielded an inhibition (viability loss, TRAIL sensitization) of 3.18%.
`COc1ccc(CCc2nnc(CCC(=O)NCc3cnn(-c4ccccc4C)c3)o2)cc1` gave an inhibition (viability loss, TRAIL sensitization) of 2.59%.
In the case of `CC(=O)N1CCCc2cc(S(=O)(=O)N3CCCC(C(=O)N4CCN(c5cccc(Cl)c5)CC4)C3)ccc21` (configuration not stated), the inhibition (viability loss, TRAIL sensitization) is reported as 35.8%.
In the case of `Cc1ccc(NC(=O)CCOc2ccccc2)cc1S(=O)(=O)Nc1ccccc1Cl`, the inhibition (viability loss, TRAIL sensitization) is reported as 5.58%.
With `Cn1c(-c2ccco2)nc2cc3ccccc3cc21` the inhibition (viability loss, TRAIL sensitization) was 89.4% (active).
With `CCCCN1CC(N2CCN(Cc3cccc(C)c3)CC2)CS1(=O)=O` (configuration not stated) the inhibition (viability loss, TRAIL sensitization) was 4.54%.
With `Cc1cc(N=Nc2ccc3ccccc3c2)ccc1O` the inhibition (viability loss, TRAIL sensitization) was 55.4% (active).
